Results reported in PubChem BioAssay AID1159580 (chemical genetic matrix, 2015).
Where “and” joins values, the source holds several entries; their conditions need not be identical. Identical values can stand only once. The whole screen tested about 5,500 compounds, of which about 2,000 (36%) were called active. Another 18% or so got no clear call; they are omitted. Rule as the data show it: active = normalized growth mostly below about 0.91 (no sharp cut-off); inconclusive = no clear call, values can overlap the other calls; inactive = mostly above about 0.92. This is one part of the list.

Assay: chemical genetic growth profiling, strain panel (AID 1159580);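 also: tested at 20 µM; growth read once vehicle control cultures reached saturation at 30 °C; 1 = growth at the plate median or of vehicle wells; lower values mean less growth of the strain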
Details: S. cerevisiae deletion strains, growth OD

Measured: normalized growth

CC(=O)O[C@]1(C(C)=O)CCC2C3C=C(C)C4=CC(=O)CCC4(C)C3CCC21C (stereo partly specified)
0.917 (active) and 0.949 (inactive): locus YHR030C, strain SLT2, stronger effect = lower value
0.741 (active) and 0.98 (inactive): locus YJL095W, strain BCK1, stronger effect = lower value
inactive: locus YAL021C, strain ccr4, stronger effect = lower value 1.04 | locus YAL026C, strain drs2, stronger effect = lower value 0.961 | locus YAL030W, strain snc1, stronger effect = lower value 0.959 | locus YBL061C, strain skt5, stronger effect = lower value 0.932 | locus YBR009C, strain hhf1, stronger effect = lower value 0.916 | locus YBR021W, strain FUR4, stronger effect = lower value 0.924 | locus YBR023C, strain chs3, stronger effect = lower value 0.92 | locus YBR171W, strain sec66, stronger effect = lower value 0.926 | locus YBR229C, strain ROT2, stronger effect = lower value 0.985 | locus YBR231C, strain swc5, stronger effect = lower value 0.933 | locus YBR279W, strain paf1, stronger effect = lower value 0.993 | locus YCL011C, strain gbp2, stronger effect = lower value 0.975 | locus YCL016C, strain dcc1, stronger effect = lower value 0.971 | locus YCL029C, strain bik1, stronger effect = lower value 0.958 | locus YCL069W, strain vba3, stronger effect = lower value 0.929 | locus YCR088W, strain abp1, stronger effect = lower value 0.958 | locus YDL005C, strain med2, stronger effect = lower value 0.934 | locus YDL035C, strain GPR1, stronger effect = lower value 0.908 | locus YDL040C, strain nat1, stronger effect = lower value 0.968 | locus YDL074C, strain BRE1, stronger effect = lower value 0.784 | locus YDL101C, strain DUN1, stronger effect = lower value 0.982 | locus YDL134C, strain PPH21, stronger effect = lower value 0.996 | locus YDL185W, strain tfp1, stronger effect = lower value 0.984 | locus YDL192W, strain arf1, stronger effect = lower value 0.957 | locus YDR001C, strain nth1, stronger effect = lower value 0.964 | locus YDR069C, strain doa4, stronger effect = lower value 0.978 | locus YDR101C, strain arx1, stronger effect = lower value 0.969 | locus YDR150W, strain NUM1, stronger effect = lower value 0.993 | locus YDR159W, strain sac3, stronger effect = lower value 0.892 | locus YDR195W, strain ref2 0.976 | locus YDR297W, strain sur2, stronger effect = lower value 0.951 | locus YDR318W, strain mcm21, stronger effect = lower value 0.92 | locus YDR334W, strain swr1, stronger effect = lower value 0.962 | locus YDR335W, strain msn5, stronger effect = lower value 0.957 | locus YDR388W, stronger effect = lower value 0.975 | locus YEL003W, strain gim4, stronger effect = lower value 0.941 | locus YEL037C, strain rad23, stronger effect = lower value 0.969 | locus YEL061C, strain CIN8 (second series), stronger effect = lower value 0.959 | locus YEL061C, strain CIN8, stronger effect = lower value 0.989 | locus YER015W, strain faa2, stronger effect = lower value 0.971 | locus YER016W, strain bim1, stronger effect = lower value 0.966 | locus YER110C, stronger effect = lower value 0.958 | locus YER111C, strain swi4, stronger effect = lower value 0.963 | locus YER155C, strain BEM2, stronger effect = lower value 1.01 | locus YFR010W, strain ubp6, stronger effect = lower value 0.961 | locus YGL078C, strain dbp3, stronger effect = lower value 0.992 | locus YGL167C, strain pmr1, stronger effect = lower value 0.955 | locus YGL173C, strain kem1, stronger effect = lower value 0.92 | locus YGL227W, strain vid30, stronger effect = lower value 0.968 | locus YGL240W, strain doc1, stronger effect = lower value 0.925 | locus YGL248W, strain PDE1, stronger effect = lower value 0.992 | locus YGL253W, strain hxk2, stronger effect = lower value 0.915 | locus YGR252W, strain gcn5, stronger effect = lower value 0.862 | locus YHR013C, strain ard1, stronger effect = lower value 0.998 | locus YHR027C, strain rpn1, stronger effect = lower value 0.981 | locus YHR079C, strain IRE1 (second series), stronger effect = lower value 0.969 | locus YHR079C, strain IRE1, stronger effect = lower value 0.958 | locus YHR094C, strain hxt1, stronger effect = lower value 0.98 | locus YHR129C, strain ARP1, stronger effect = lower value 0.94 | locus YHR200W, strain rpn10, stronger effect = lower value 0.956 | locus YIL066C, strain RNR3, stronger effect = lower value 0.878 | locus YIL073C, strain SPO22, stronger effect = lower value 0.887 | locus YIL125W, strain kgd1, stronger effect = lower value 0.982 | locus YIR030C, strain dcg1, stronger effect = lower value 0.973 | locus YJL092W, strain hpr5, stronger effect = lower value 0.944 | locus YJL095W, strain BCK1 (second series), stronger effect = lower value 0.931 | locus YJL115W, strain asf1, stronger effect = lower value 0.973 | locus YJL134W, strain LCB3, stronger effect = lower value 0.989 | locus YJL154C, strain vps35, stronger effect = lower value 0.964 | locus YJL164C, strain tpk1, stronger effect = lower value 0.951 | locus YJL168C, strain set2, stronger effect = lower value 0.969 | locus YJL187C, strain SWE1 (second series), stronger effect = lower value 0.98 | locus YJR066W, strain TOR1, stronger effect = lower value 0.929 | locus YJR075W, strain HOC1, stronger effect = lower value 0.952
active: locus YAL013W, strain DEP1, stronger effect = lower value 0.897 | locus YDR137W, strain rgp1, stronger effect = lower value 0.775 | locus YDR162C, strain NBP2, stronger effect = lower value 0.804 | locus YDR392W, strain spt3, stronger effect = lower value 0.445 | locus YDR502C, strain sam2, stronger effect = lower value 0.904 | locus YER155C, strain BEM2 (second series), stronger effect = lower value 0.859 | locus YER167W, strain BCK2, stronger effect = lower value 0.88 | locus YGL086W, strain mad1, stronger effect = lower value 0.91 | locus YGR078C, strain PAC10, stronger effect = lower value 0.836 | locus YGR135W, strain pre9, stronger effect = lower value 0.883 | locus YGR229C, strain SMI1, stronger effect = lower value 0.643 | locus YHR142W, strain chs7, stronger effect = lower value 0.815 | locus YJL129C, strain trk1, stronger effect = lower value 0.854 | locus YJL166W, strain qcr8, stronger effect = lower value 0.863 | locus YJR043C, strain POL32, stronger effect = lower value 0.85
